Autofluor counter – counter-screen for toxin protease inhibitors: compound fluorescence; fluorescence intensity (test concentration not listed); compound autofluorescence counterscreen, microsphere flow cytometry; active compounds read high; 360,000 compounds, 3.1% hits; in the data active = fluorescence intensity above about 16000; inconclusive = no clear call, values can overlap the other calls
TcdB inh – TcdB glycohydrolase inhibitors, primary screen, biochemical, single point, plate reader; Toxin B (Clostridioides difficile), P18177; TcdB glycohydrolase enzymatic assay; inhibition, % at 9.99 µM; 350,000 compounds, 0.24% hits; in the data active = inhibition above about 10%
BoNT F protease – BoNT/F light chain protease inhibitors, primary screen, biochemical, flow cytometry, MLPCN library; Botulinum neurotoxin type F light chain protease (Clostridium botulinum); Multiplex microsphere protease cleavage assay; inhibition, % at 10 µM; 360,000 compounds, 0.22% hits; AID 588497, 2011; in the data active = inhibition above about 35%, passing the limit was not always enough; inconclusive = no clear call, values can overlap the other calls; note: plate controls were buffer without enzyme for full effect and enzyme alone for no effect
Anthrax LF inh2 – Bacillus anthracis LF protease inhibitors, primary screen, biochemical, multiplex microsphere, MLPCN library | 360,000 compounds, 0.12% hits | inhibition, % at 10 µM | AID 588501, 2011 | multiplex microsphere protease cleavage assay | Lethal factor (Bacillus anthracis), P15917; note: plate controls were buffer without enzyme for full effect and enzyme alone for no effect
BoNT A protease – BoNT/A light chain protease inhibitors, primary screen, biochemical, flow cytometry, MLPCN library. Botulinum neurotoxin type A light chain protease (Clostridium botulinum A str. ATCC 3502). multiplex microsphere protease substrate cleavage. inhibition, % at 10 µM. 360,000 compounds, 0.17% hits. AID 588499, 2011; note: plate controls were buffer without enzyme for full effect and enzyme alone for no effect
An asterisk follows results filed as active; u = inconclusive; x = no result given. Only a selection was taken, and hits are over-represented in it overall. Cut-off read from the data, not from the text of the source, unless noted: active = inhibition above about 30%; inconclusive = no clear call, values can overlap the other calls; inactive = below that.

SMILES | Autofluor counter | TcdB inh | BoNT F protease | Anthrax LF inh2 | BoNT A protease
Cc1cccc(NC(=O)COc2ccccc2)c1 | 26330* | 0 | -14 | -1 | -11
COc1cccc(C(=O)Nc2ncc3c(n2)CC(C)CC3=O)c1 (stereo unspecified) | 24790* | x | -10 | -3 | -5
Cc1ccc(Cc2nnc3n(-c4ccccc4)nc(C(=O)c4ccccc4)n3c2=O)cc1 | 21560* | x | -5 | -1 | -3
O=C(Nc1ccccc1)N1CCSc2ccccc21 | 2541 | 0 | 1 | -1 | 0
CC(C)N1CCc2c(sc(N)c2C#N)C1 | 19341* | 1 | 4 | 24 | 25
Cc1ccc(SCC(=O)NNC(=O)C2CCCCC2)cc1 | 20856* | x | -1 | -3 | u
CCOc1cc(C=O)ccc1OCCSc1ccc(C)cc1 | 10538 | 1 | 8 | -3 | 3
COc1cccc(S(=O)(=O)N[C@H]2C=C[C@H](CC(=O)NCc3ccc(Cl)cc3)O[C@H]2CO)c1 | x | 1 | x | x | x
Cc1cc(C)cc(Nc2nc3c([nH]2)c(=O)n(C)c(=O)n3C)c1 | 2591 | 0 | -6 | 0 | 0
C=CCn1c(CNC(=O)c2cccs2)nnc1SCC(=O)Nc1ccc(C(=O)O)cc1 | 19549* | x | 0 | -5 | u
Cc1cc(NC(=O)c2cccc(S(=O)(=O)N3CCCCCC3)c2)no1 | 17368* | x | -5 | -1 | -2
C[C@H]1CN([C@@H](C)CO)C(=O)c2cc(NS(=O)(=O)c3cccs3)ccc2O[C@@H]1CN(C)C(=O)Nc1ccc(C(F)(F)F)cc1 | x | 0 | x | x | x
CCOC(=O)c1nnn(-c2nonc2N)c1CN1CCCCCC1 | 16135* | x | 4 | -2 | 1
O=C(NCCN1CCOCC1)c1ccc(-c2ccccc2)cc1 | 20391* | 0 | 7 | -1 | 7
COc1ccc(NC(=O)CN2C(=O)C(C)Oc3ccccc32)cc1 (stereo unspecified) | 23500* | 0 | 1 | -2 | -1
C[C@@H]1CCCCO[C@H](CN(C)Cc2ccc(Cl)c(Cl)c2)[C@H](C)CN([C@@H](C)CO)C(=O)c2cc(NS(=O)(=O)c3cn(C)cn3)ccc2O1 | x | 1 | x | x | x
COc1ccc(CNC(=O)c2sc(=S)n(-c3ccc(OC)cc3)c2N)cc1 | 19355* | x | 1 | -4 | 2
O=C(N[C@H]1CC[C@@H](CCn2cc(C3(O)CCCC3)nn2)O[C@@H]1CO)C1CCC1 | x | -1 | x | x | x
CCCC(=O)Nc1ccc2c(c1)OC[C@@H](C)N(C(=O)c1ccccn1)C[C@@H](C)[C@@H](OC)CN(C)C2=O | x | -6 | x | x | x
C[C@@H]1CN([C@@H](C)CO)C(=O)c2cc(NC(=O)Cn3cnnn3)ccc2O[C@@H]1CN(C)Cc1ccncc1 | x | 0 | x | x | x
Fc1ccc(C(c2nnnn2C2CCCC2)N2CCc3ccccc32)cc1 (stereo unspecified) | 17043* | x | -5 | -3 | -3
Cc1ccc(CC(=O)Nc2nccs2)cc1 | 3295 | 0 | 0 | 4 | 0
COc1ccccc1CNC(=O)CCCN1C(=O)COc2ccc(C)cc21 | 11784 | x | -5 | -4 | 1
COc1cccc(-c2cc(C(=O)Nc3cccnc3Cl)no2)c1 | 5786 | 0 | -1 | 0 | 0
Cc1ccc(/C(O)=C2\C(=O)C(=O)N(CCCN3CCOCC3)C2c2ccccc2F)cc1 (stereo unspecified) | 2882 | -1 | 0 | -1 | 0
SMILES | Autofluor counter | TcdB inh | BoNT F protease | Anthrax LF inh2 | BoNT A protease
Cc1ccc(/C=C(\C#N)C(=O)Nc2ccccn2)o1 | 3939 | 17* | -1 | -3 | 0
O=C(c1cc(-c2cccs2)on1)N1CCN(c2ccc(F)cc2)CC1 | 21562* | x | -4 | -6 | -4
Cc1noc(C)c1NC(=O)N(C)C[C@@H]1Oc2c(NC(=O)c3ccncc3)cccc2C(=O)N([C@@H](C)CO)C[C@H]1C | x | 0 | x | x | x
Cc1ccc(S(=O)(=O)N2CCN(Cc3nc4ccccc4[nH]3)CC2)cc1C | 3566 | x | -6 | -1 | 0
CC(=O)Nc1ccc2c(c1)C(=O)N(C)[C@@H]1CC[C@@H](CC(=O)NCc3ccc(F)cc3)O[C@H]1CO2 | x | 0 | x | x | x
O=C(Nc1ccc(-c2cnco2)cc1)c1ccc(F)cc1F | 3173 | -2 | u | 24 | u
